Activity calls are given as the source filed them. Unless noted, no rule for the calls is given here.

The test system of assay [1] is XIP peptide (Xip251-270) binding. As to the kind of experiment: XIP fragment 251-270 binding compounds – biochemical, small-molecule microarray, fluorescence 635/667 nm, 0.1 µg/mL protein, primary screen (AID 1182). As to conditions: fluorescent protein binding, 635 nm, higher = more signal, called active from +8 up or from −8 down.
For a further assay, the system named is XIP peptide (Xip251-270). Briefly: compounds binding XIP fragment 251-270 – biochemical, small-molecule microarray, fluorescence 635/667 nm, 0.5 µg/mL protein, primary screen (AID 1183). As to conditions: fluorescence 635 nm, higher = more signal.
Assay [2] can be described thus: blood-stage malaria parasite viability loss – strain 3D7, DAPI fluorescence, 100 nL, primary screen (AID 1184).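 Also: parasites grown inside human red blood cells in medium with human serum.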 As to conditions: P. falciparum 3D7 growth, 3 d, higher = more signal.
In assay [3] the target is Homeobox protein Hox-A13 (Mus musculus) (UniProt Q62424). As to the kind of experiment: disruptors of Hoxa13 oligonucleotide interaction – biochemical, fluorescence polarization, labeled oligonucleotide, primary screen (AID 1185). As to conditions: Hoxa13:DNA binding, 15 min, higher = more signal, called active from +8 up or from −8 down.
Assay [4] is described as follows: blockers of DNA damage checkpoint Chk1 activation – imaging, HeLa, hydroxyurea, phospho-Chk1 antibody, percent positive cells, primary screen (AID 1186). Conditions: hydroxyurea-induced phospho-Chk1 immunofluorescence imaging, higher = more signal.
A short description of assay [5]: blockers of DNA damage checkpoint Chk1 activation – imaging, HeLa, hydroxyurea, phospho-Chk1 nuclear intensity, primary screen (AID 1187). Conditions: hydroxyurea-induced phospho-Chk1 immunofluorescence imaging, higher = more signal.

Chain of Homeobox protein Hox-A13 (Mus musculus) (Q62424 whole entry, looked up): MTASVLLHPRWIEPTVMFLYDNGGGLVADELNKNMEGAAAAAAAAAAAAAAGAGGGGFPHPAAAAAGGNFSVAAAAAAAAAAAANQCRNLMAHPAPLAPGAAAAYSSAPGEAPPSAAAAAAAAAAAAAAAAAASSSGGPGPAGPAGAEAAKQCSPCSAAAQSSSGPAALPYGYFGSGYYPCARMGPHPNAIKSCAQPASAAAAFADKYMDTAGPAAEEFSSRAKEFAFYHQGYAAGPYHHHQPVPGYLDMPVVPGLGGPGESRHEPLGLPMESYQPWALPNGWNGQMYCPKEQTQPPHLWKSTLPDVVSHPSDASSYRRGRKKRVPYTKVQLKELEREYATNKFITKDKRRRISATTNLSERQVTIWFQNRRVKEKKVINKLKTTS

`O=C1C[C@@](C(=O)NC2CC2)(c2ccc([N+](=O)[O-])cc2)[C@@H](c2ccc(CO)cc2)N1CC12CC3CC(CC(C3)C1)C2`: the figures for the composite z-score (in assay [1]; with XIP peptide (Xip251-270)) were -0.181 (inactive) and 0.611, respectively. Moreover, the z-score in assay [2] was -0.909; in assay [3] it was -5.08 (inactive); in assay [4], -0.635 (inactive); in assay [5] it was -0.617 (inactive).
For `O=C1N(CCS(=O)(=O)c2ccccc2)Cc2ccccc2[C@H]2OC(c3ccc(OCCCO)cc3)=N[C@@]12CCS(=O)(=O)c1ccccc1`, the composite z-score in assay [1] was 2.05 (inactive); in the assay on XIP peptide (Xip251-270), 0.81. Besides, the z-score in assay [2] is -2.09; in assay [3], -0.483 (inactive); in assay [4], -0.44 (inactive); in assay [5], -0.346 (inactive).
`CC(C)=CCCC(C)=CC(O)C1C=CC2C(=O)N(c3ccccc3)C(=O)C2N1Nc1ccccc1` (configuration not stated): the composite z-score in assay [1] was 0.634 (inactive); in the assay on XIP peptide (Xip251-270) it was 0.828. Besides, the z-score is -0.168 in assay [2], -3.67 (inactive) in assay [3], 0.881 (inactive) in assay [4] and 0.352 (inactive) in assay [5].
Consider `COc1c(C)cc(-c2cc3c(c(-c4ccc(Oc5ccccc5)cc4)n2)[Si](C(C)C)(C(C)C)OC3)cc1C`, for which the composite z-score in assay [1] was -0.631 (inactive); in the assay with XIP peptide (Xip251-270) it was -0.466. Also, the z-score in assay [2] was -0.898; in assay [3] it was -0.746 (inactive); in assay [4], 0.621 (inactive); in assay [5], 0.37 (inactive).
Regarding `CS(=O)(=O)CCOC(=O)C1=CC(CCCO)=CC(c2cccs2)N(Cc2cc3c(cc2Br)OCO3)C=C1C(=O)OCCS(C)(=O)=O` (configuration not stated), the composite z-score in assay [1] is 0.555 (inactive); in the assay with XIP peptide (Xip251-270), 0.634. The z-score in assay [2] was -3.01; in assay [3], -2.91 (inactive); in assay [4] it was -0.169 (inactive); in assay [5] it was 0.132 (inactive).
With `COC(=O)c1ccc(C(O)C2C=CC3C(=O)N(C)C(=O)C3N2NC(=O)OC(C)(C)C)o1` (configuration not stated), the composite z-score in assay [1] was 3.49 (inactive); in the assay with XIP peptide (Xip251-270), 0.789. The z-score in assay [2] is 0.926; in assay [3], -1.46 (inactive); in assay [4], -0.0792 (inactive); in assay [5] it was -0.0828 (inactive).
On to `COCCOC(=O)N1C(=O)[C@@]2(c3cc(C#CCCO)ccc31)[C@H](c1ccc(O)cc1)N1[C@H](c3ccccc3)[C@H](c3ccccc3)OC(=O)[C@H]1[C@@H]2C(N)=O`, for which the composite z-score is 0.599 (inactive) in assay [1] and 0.77 with XIP peptide (Xip251-270). Besides, the z-score was -0.662 in assay [2], -5.33 (inactive) in assay [3], -0.296 (inactive) in assay [4] and -0.841 (inactive) in assay [5].
Consider `O=C(NCc1ccccc1)[C@]1(CCS(=O)(=O)c2ccccc2)N=C(c2ccc(OCCCO)cc2)O[C@@H]1c1ccccc1`, for which the composite z-score in assay [1] was 0.605 (inactive); in the assay on XIP peptide (Xip251-270), 0.678. In addition, the z-score in assay [2] was -2.18; in assay [3], -1.13 (inactive); in assay [4] it was -0.362 (inactive); in assay [5] it was -0.255 (inactive).
On to `COC(=O)c1ccc(C(O)C2C=CC3C(=O)N(c4ccccc4)C(=O)C3N2Nc2ccc(C#N)cc2)o1` (configuration not stated), for which the composite z-score in assay [1] is 0.324 (inactive); in the assay with XIP peptide (Xip251-270), 0.37. The z-score is 0.229 in assay [2], -3.24 (inactive) in assay [3], -0.645 (inactive) in assay [4] and -0.852 (inactive) in assay [5].
In the case of `COCCOC(=O)N1C(=O)[C@@]2(c3cc(C#CCC(C(=O)OC)C(=O)OC)ccc31)[C@H](c1ccc(O)cc1)N1[C@H](c3ccccc3)[C@H](c3ccccc3)OC(=O)[C@H]1[C@@H]2C(N)=O`, the composite z-score in assay [1] was 1.39 (inactive); in the assay on XIP peptide (Xip251-270), 0.619. For the same molecule, the z-score in assay [2] was -0.486; in assay [3], -3.8 (inactive); in assay [4], 0.676 (inactive); in assay [5] it was 0.98 (inactive).
As for `COCC(=C=CC[C@H](O)c1ccc(OCCO)cc1)C[C@H](O)c1cc(Cl)cc(Cl)c1O`, the composite z-score in assay [1] was 0.423 (inactive); with XIP peptide (Xip251-270) it was 0.161. Besides, the z-score in assay [2] was -1.55; in assay [3], -4.13 (inactive); in assay [4], -0.559 (inactive); in assay [5], 0.56 (inactive).
`CCOC(=O)C1=C[C@@H](C(C)C)N(S(=O)(=O)c2ccc(C)cc2)[C@H]1c1ccc(C(C)C)cc1`: the composite z-score in assay [1] is 0.306 (inactive); in the assay on XIP peptide (Xip251-270) it was -0.109. In addition, the z-score was -1.46 in assay [2], -0.549 (inactive) in assay [3], 0.25 (inactive) in assay [4] and 0.478 (inactive) in assay [5].
`O=C1[C@]2(CO)C=C(Br)[C@@H](C[C@@H]2c2ccccc2)[C@@]12CO2`: the composite z-score is -0.0567 (inactive) in assay [1] and 0.0525 with XIP peptide (Xip251-270). Also, the z-score in assay [2] is 0.808; in assay [3], -2.52 (inactive); in assay [4], -0.0932 (inactive); in assay [5], -0.0264 (inactive).
With `CCCCC=C[C@@H](NC(=O)c1ccc(C(=O)OC)cc1)c1ccccc1`, the figures for the composite z-score (in assay [1]; with XIP peptide (Xip251-270)) were 2.97 (inactive) and 0.0677, respectively. Besides, the z-score in assay [2] was -1.38; in assay [3], -4.21 (inactive); in assay [4] it was 0.492 (inactive); in assay [5], 0.256 (inactive).
As for `CCOC(=O)C[C@H]1[C@H](OC(=O)c2ccc(C(=O)c3ccccc3)cc2)[C@@H](NC(=O)C2CCCCC2)c2cc(OCCCO)ccc2N1C(=O)c1ccccc1`, the composite z-score in assay [1] was -0.373 (inactive); in the assay on XIP peptide (Xip251-270) it was 0.186. Also, the z-score in assay [2] is 0.863; in assay [3], -2.97 (inactive); in assay [4] it was 0.454 (inactive); in assay [5] it was 0.0465 (inactive).
`O=C1OCC=C[C@H]2OC34C=CCN(c5ccc6ccccc6c5)C(=O)[C@H]3N(CCCO)C(=O)[C@@H]4[C@@H]12` (some centres not stated): the composite z-score in assay [1] is 0.185 (inactive); in the assay on XIP peptide (Xip251-270) it was 1.03. Also, the z-score is -1.94 in assay [2], -2.03 (inactive) in assay [3], -0.114 (inactive) in assay [4] and -0.226 (inactive) in assay [5].
On to `O=C1O[C@H](c2ccccc2)[C@H](c2ccccc2)N2[C@H]1[C@@H](C(=O)O)[C@]1(C(=O)Nc3ccc(C#CC4=CCCCC4)cc31)[C@H]2c1ccc(OCCO)cc1`, for which the composite z-score in assay [1] is 0.4 (inactive); in the assay on XIP peptide (Xip251-270), 0.813. In addition, the z-score is -0.656 in assay [2], -5.08 (inactive) in assay [3], 0.222 (inactive) in assay [4] and -0.0216 (inactive) in assay [5].
